Reference: PubChem BioAssay (EPA / NIEHS)
Results filed as inconclusive are left out. Calls of active or inactive are those of the source. Rule for the calls, unless noted: active = hit-call score of the fitted dose curve at least 0.9, where 1 is the maximum; inactive = score below 0.9.

Columns and labels:
[1] = CCTE_Harrill_HTTr_Viability_MCF7: CCTE's 6-hour Cell Viability Assessment for the High-Throughput Transcriptomics (HTTr) Platform, in MCF-7 cells cultured in DMEM + 10% fetal bovine serum, Harrill Lab (AID 2284010)
Outline: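 MCF-7 cells in DMEM + 10% FBS, 384-well, exposed 6 h to an eight-point dilution series. Membrane integrity scored by high-content imaging of propidium iodide exclusion; bidirectional fit versus DMSO.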

[2] = CCTE_Harrill_HTTr_Apoptosis_MCF7: CCTE's 6-hour Apoptosis Assessment for the High-Throughput Transcriptomics (HTTr) Platform, in MCF-7 cells cultured in DMEM + 10% fetal bovine serum, Harrill Lab (AID 2284011)
Outline: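 MCF-7 (DMEM + 10% FBS), 384-well; 8-pt dilution series, 6 h chemical exposure; caspase-3/7 activation via CellEvent Caspase 3/7 Green, HCI; bidirectional fit vs DMSO.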

[3] = CCTE_Harrill_HTTr_CellCount_MCF7: CCTE's Cell Proliferation Assessment for the High-Throughput Transcriptomics (HTTr) Platform, Harrill Lab (AID 2284012; active = hit-call score of the fitted dose curve at least 0.9, where 1 is the maximum;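 note: cells exposed to compound for six hours; intended direction is loss of nuclei count meaning fewer cells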)
Outline: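 MCF7 cells exposed 6 hours to an eight-point dilution series; Hoechst-stained nuclei counted by high-content imaging. Bidirectional curve fitting against DMSO baseline.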

In the case of `CC(=O)C1C(=O)C=C(C)OC1=O` (centres undefined), the outcome [1] is reported as “inactive”, the outcome [2] is reported as “inactive” and the outcome [3] is reported as “inactive”.
For `CCCCOC(=O)C(C)OC(=O)CCC` (centres undefined), the outcome [1] was “inactive”, the outcome [2] was “inactive” and the outcome [3] was “inactive”.
With `CC(O)COCC(C)O` (centres undefined) the outcome [1] was “inactive”, the outcome [2] was “inactive” and the outcome [3] was “inactive”.
For `Brc1cc(Br)cc(Br)c1`, the outcome [1] was “inactive”, the outcome [2] was “inactive” and the outcome [3] was “inactive”.
For `C[C@H](CCC(=O)O)[C@H]1CC[C@H]2[C@@H]3CC[C@@H]4C[C@H](O)CC[C@]4(C)[C@H]3CC[C@]12C`, the outcome [1] was “inactive”, the outcome [2] was “inactive” and the outcome [3] was “inactive”.
In the case of `Cc1cccc(O)c1`, the outcome [1] is reported as “inactive”, the outcome [2] is reported as “inactive” and the outcome [3] is reported as “inactive”.
In the case of `O=C(O)C1=NN(c2ccc(S(=O)(=O)O)cc2)C(=O)C1`, the outcome [1] is reported as “inactive”, the outcome [2] is reported as “inactive” and the outcome [3] is reported as “inactive”.
With `Cc1ccc(C(C)(C)O)cc1` the outcome [1] was “inactive”, the outcome [2] was “inactive” and the outcome [3] was “inactive”.
In the case of `C1COCO1`, the outcome [1] is reported as “inactive”, the outcome [2] is reported as “inactive” and the outcome [3] is reported as “inactive”.
With `CC(=O)CCC(=O)O` the outcome [1] was “inactive” and the outcome [2] was “inactive”.
In the case of `CN(C)C`, the outcome [1] is reported as “inactive”, the outcome [2] is reported as “inactive” and the outcome [3] is reported as “inactive”.
In the case of `O=C1CCCCCCCCCCCC(=O)OCCO1`, the outcome [1] is reported as “inactive”, the outcome [2] is reported as “inactive” and the outcome [3] is reported as “inactive”.
With `COc1ccc2[nH]cc(CCNC(C)=O)c2c1` the outcome [1] was “inactive”, the outcome [2] was “inactive” and the outcome [3] was “inactive”.
In the case of `Cc1cccc(C)c1`, the outcome [1] is reported as “inactive”, the outcome [2] is reported as “inactive” and the outcome [3] is reported as “inactive”.
For `CCOC(=O)C=Cc1ccccc1`, the outcome [1] was “inactive” and the outcome [2] was “inactive”.
In the case of `NC(N)=NC(N)=NCCc1ccccc1`, the outcome [1] is reported as “inactive”, the outcome [2] is reported as “inactive” and the outcome [3] is reported as “inactive”.
In the case of `CC(C)(O)CCc1ccccc1`, the outcome [1] is reported as “inactive”, the outcome [2] is reported as “inactive” and the outcome [3] is reported as “inactive”.
In the case of `Cc1ccncc1`, the outcome [1] is reported as “inactive” and the outcome [2] is reported as “inactive”.
In the case of `COC(=O)C(C)Oc1ccc(Oc2ncc(C(F)(F)F)cc2Cl)cc1` (centres undefined), the outcome [1] is reported as “inactive”, the outcome [2] is reported as “inactive” and the outcome [3] is reported as “inactive”.
For `C=C1CC/C=C(\C)CC[C@@H]2[C@@H]1CC2(C)C`, the outcome [1] was “inactive” and the outcome [2] was “inactive”.
In the case of `CC(=O)CCc1ccc(O)cc1`, the outcome [2] is reported as “inactive”.
For `CC1=CCC(=C(C)C)CC1`, the outcome [2] was “inactive”.
In the case of `c1coc(CNc2ncnc3nc[nH]c23)c1`, the outcome [2] is reported as “inactive”.
For `CCCCCC(=O)O[C@]1(C(C)=O)CC[C@H]2[C@@H]3CCC4=CC(=O)CC[C@]4(C)[C@H]3CC[C@@]21C`, the outcome [2] was “inactive”.
With `CCCCCC1CCC(=O)O1` (centres undefined) the outcome [2] was “inactive”.
For `CCCCCCCCCCCCCC(=O)OCC`, the outcome [2] was “inactive” and the outcome [3] was “inactive”.
For `CCCCCCOC(C)=O`, the outcome [2] was “inactive”.
In the case of `c1ccc(Cc2ccccc2)cc1`, the outcome [2] is reported as “inactive” and the outcome [3] is reported as “inactive”.
With `NC(=O)c1c(Cl)cccc1Cl` the outcome [2] was “inactive” and the outcome [3] was “inactive”.
With `OCC=Cc1ccccc1` the outcome [2] was “inactive”.
In the case of `O=C(O)c1cc(C(=O)O)c(C(=O)O)cc1C(=O)O`, the outcome [2] is reported as “inactive” and the outcome [3] is reported as “inactive”.
With `CN(C)CCCNCCCN(C)C` the outcome [2] was “inactive” and the outcome [3] was “inactive”.
For `NC(=O)c1cccnc1`, the outcome [2] was “inactive” and the outcome [3] was “inactive”.
For `CC(C)Cc1ccc(C(C)C(=O)O)cc1` (centres undefined), the outcome [2] was “inactive”.
With `OC[C@H]1O[C@@H](O[C@H]2[C@H](O)[C@@H](O)[C@H](O)O[C@@H]2CO)[C@H](O)[C@@H](O)[C@H]1O` the outcome [2] was “inactive” and the outcome [3] was “inactive”.
For `CC(=O)OC/C=C(C)/C=C/C=C(C)/C=C/C1=C(C)CCCC1(C)C`, the outcome [2] was “inactive” and the outcome [3] was “inactive”.
With `NS(=O)(=O)c1cc(C(=O)O)c(NCc2ccco2)cc1Cl` the outcome [2] was “inactive”.
For `O=C(O)c1cc2ccccc2cc1O`, the outcome [2] was “inactive” and the outcome [3] was “inactive”.
In the case of `CCCCCCCCCO`, the outcome [2] is reported as “inactive”.
With `CN(C)C(=O)Nc1ccccc1` the outcome [2] was “inactive” and the outcome [3] was “inactive”.
In the case of `CN(C)CCC=C1c2ccccc2CCc2ccccc21`, the outcome [2] is reported as “inactive”.
For `CN1CCc2cccc3c2[C@H]1Cc1ccc(O)c(O)c1-3`, the outcome [2] was “inactive” and the outcome [3] was “inactive”.
With `O=C(O)c1ccccc1O` the outcome [2] was “inactive” and the outcome [3] was “inactive”.
In the case of `CC(O)CN` (centres undefined), the outcome [2] is reported as “inactive”.
With `COc1ccccc1O` the outcome [2] was “inactive” and the outcome [3] was “inactive”.
With `O=C1OC2(c3ccc(O)cc3Oc3cc(O)ccc32)c2ccccc21` the AC50 [2] was 171 nM (active) and the outcome [3] was “inactive”.
With `CC(C)Cc1ccccc1` the outcome [2] was “inactive” and the outcome [3] was “inactive”.
In the case of `CC12CCC(C1)C(C)(C)C2O` (centres undefined), the outcome [2] is reported as “inactive” and the outcome [3] is reported as “inactive”.
In the case of `NC(N)=S`, the outcome [2] is reported as “inactive” and the outcome [3] is reported as “inactive”.
In the case of `Cc1cc(O)c2c(c1)C(=O)c1cc(O)cc(O)c1C2=O`, the outcome [2] is reported as “inactive” and the outcome [3] is reported as “inactive”.
With `O=c1cc(-c2ccc(O)cc2)oc2cc(O)cc(O)c12` the outcome [2] was “inactive” and the outcome [3] was “inactive”.
For `COc1ccc(C(C)=O)cc1`, the outcome [2] was “inactive” and the outcome [3] was “inactive”.
In the case of `C=CC(C)CCCC(C)(C)O` (centres undefined), the outcome [2] is reported as “inactive”.
